Hit rate of the full screen: of about 39,000 compounds, about 1,500 (3.8%) were called active. This is one part of a sample in which actives are shown more often than they occur.

This experiment concerns HSkMC (human skeletal muscle cells). Kind of experiment: cytotoxicity call (relative viability < 0.9). As to conditions: 10 µM.
With `C[C@@H]1CN([C@H](C)CO)C(=O)c2cccc(NC(=O)Nc3ccccc3)c2O[C@@H]1CN(C)Cc1ccc(Oc2ccccc2)cc1`, the cytotoxicity call is “inactive”.

Regarding `COc1cccc2c1C(=O)c1c(O)c3c(c(O)c1C2=O)C[C@@](O)(C(C)=O)C[C@@H]3O[C@H]1C[C@H](N)[C@H](O)[C@H](C)O1`, the cytotoxicity call was “active”.

With `C[C@H]1CN([C@@H](C)CO)C(=O)c2cc(NC(=O)C3CCCCC3)ccc2O[C@H]1CN(C)Cc1ccc(-c2ccccc2)cc1`, the cytotoxicity call was “inactive”.

Regarding `C[C@H](CO)N1C[C@H](C)[C@@H](CN(C)Cc2ccc(C(F)(F)F)cc2)Oc2ccc(NC(=O)Nc3ccc4c(c3)OCO4)cc2CC1=O`, the cytotoxicity call was “active”.

For the compound `COc1ccc(cc1)CN1CC[C@]2(CC1)CN([C@@H](CO)c1[nH]c3cc(ccc3c12)OC)C(=O)CN(C)C`, the cytotoxicity call was “inactive”.

Regarding `C[C@H]1CN([C@@H](C)CO)C(=O)c2cccc(NC(=O)Nc3ccccc3)c2O[C@@H]1CN(C)Cc1ccc(C(F)(F)F)cc1`, the cytotoxicity call was “active”.

Regarding `C[C@@H]1CCCCO[C@@H](CN(C)C(=O)CCC(F)(F)F)[C@@H](C)CN([C@@H](C)CO)C(=O)c2cc(NC(=O)Cc3ccccc3)ccc2O1`, the cytotoxicity call is “inactive”.

As for `C[C@H]1CCCCO[C@H](CN(C)Cc2ccccc2)[C@@H](C)CN([C@@H](C)CO)C(=O)c2cc(NC(=O)Nc3ccc(F)cc3)ccc2O1`, the cytotoxicity call is “inactive”.

For `C[C@H](CO)N1C[C@H](C)[C@@H](CN(C)C(=O)Nc2cccc3ccccc23)OCCCC[C@H](C)Oc2ccc(NC(=O)Nc3ccc(F)cc3)cc2C1=O`, the cytotoxicity call was “inactive”.

For the compound `C[C@@H]1CCCCO[C@@H](CN(C)S(=O)(=O)c2cccs2)[C@H](C)CN([C@@H](C)CO)C(=O)c2cc(NC(=O)Nc3ccc(F)cc3)ccc2O1`, the cytotoxicity call is “inactive”.

As for `CO[C@H](C(=O)N(C)C[C@H]1OCc2ccccc2-c2c(n(C)c3ccccc23)C(=O)N([C@@H](C)CO)C[C@H]1C)c1ccccc1`, the cytotoxicity call was “inactive”.

Regarding `Cn1cc(S(=O)(=O)N2CCN(c3ccc(F)cc3)CC2)c(=O)n(C)c1=O`, the cytotoxicity call was “inactive”.

On to `O=C1CN(S(=O)(=O)Cc2ccccc2)C[C@H]2[C@@H](c3ccc(C#Cc4ccc(F)cc4)cc3)[C@H](CO)N12`, for which the cytotoxicity call is “inactive”.

Regarding `Cc1ccc(S[C@]2(C(=O)NC(C)C)CC(=O)N(Cc3ccccc3C(F)(F)F)[C@@H]2c2ccc(CO)cc2)cc1`, the cytotoxicity call is “inactive”.

As to `Cc1cc(C(=O)Nc2cccc3c2O[C@@H](CN(C)S(=O)(=O)c2cn(C)cn2)[C@H](C)CN([C@H](C)CO)C3=O)n(C)n1`, the cytotoxicity call is “inactive”.

For the compound `COc1ccc(C2=NS(=O)(=O)N(C)C(C(=O)N3CCC(C(N)=O)CC3)=C2)cc1`, the cytotoxicity call is “inactive”.

With `Cc1cc(C(C)(C)CC(C)(C)C)ccc1OCCOCC[N+](C)(C)Cc1ccccc1.[Cl-]`, the cytotoxicity call was “active”.

Consider `C[C@@H]1CCCCO[C@@H](CN(C)S(=O)(=O)c2cn(C)cn2)[C@H](C)CN([C@@H](C)CO)C(=O)c2cc(NS(=O)(=O)c3ccc(F)cc3)ccc2O1`, for which the cytotoxicity call is “inactive”.

As for `C[C@@H]1CN([C@H](C)CO)C(=O)Cc2cc(NC(=O)NC3CCCCC3)ccc2O[C@@H]1CN(C)Cc1ccc(Cl)c(Cl)c1`, the cytotoxicity call was “active”.

For the compound `CN(C)C(=O)C[C@H]1C=C[C@@H](NC(=O)C2CCOCC2)[C@H](CO)O1`, the cytotoxicity call is “inactive”.

`C[C@]1(C(=O)NCC(F)(F)F)c2ccccc2C(=O)N(Cc2cc(C(F)(F)F)cc(C(F)(F)F)c2)[C@H]1c1ccc(CO)cc1`: the cytotoxicity call is “inactive”.

Consider `COc1ccc(NC(=O)Nc2ccc3c(c2)CC(=O)N([C@H](C)CO)C[C@H](C)[C@H](CN(C)Cc2ccc(-c4ccccc4)cc2)O3)cc1`, for which the cytotoxicity call is “inactive”.

In the case of `C[C@@H]1CN([C@@H](C)CO)C(=O)CCCn2nncc2CO[C@H]1CN(C)C(=O)c1cc(-c2ccccc2)on1`, the cytotoxicity call is “inactive”.

In the case of `C[C@@H]1CN([C@@H](C)CO)C(=O)Cc2cc(NC(=O)Nc3ccc(C(F)(F)F)cc3)ccc2O[C@@H]1CN(C)S(=O)(=O)c1ccc(Cl)cc1`, the cytotoxicity call is “active”.

On to `CC(C)NC(=O)N(C)C[C@H]1Oc2ccc(NS(=O)(=O)c3cn(C)cn3)cc2C(=O)N([C@H](C)CO)C[C@@H]1C`, for which the cytotoxicity call is “inactive”.

Regarding `COc1ccc(NC(=O)Nc2ccc3c(c2)C(=O)N([C@H](C)CO)C[C@@H](C)[C@@H](CN(C)C(=O)NC(C)C)OCCCC[C@H](C)O3)cc1`, the cytotoxicity call is “inactive”.

As to `C[C@H](CO)N1C[C@H](C)[C@@H](CN(C)C(=O)Nc2cccc3ccccc23)OCCCC[C@H](C)Oc2ccc(NC(=O)c3ccncc3)cc2C1=O`, the cytotoxicity call was “inactive”.

Consider `COc1ccc(S(=O)(=O)N2C[C@@H](O)COC[C@H]3O[C@@H](CC(=O)NCCCN(C)C)CC[C@@H]32)cc1`, for which the cytotoxicity call was “inactive”.

As for `C[C@@H]1CN([C@@H](C)CO)C(=O)CCCn2cc(nn2)CO[C@H]1CN(C)C(=O)Nc1cccc(Oc2ccccn2)c1`, the cytotoxicity call was “inactive”.

On to `C[C@H](CO)N1C[C@H](C)[C@@H](CN(C)C)OCCCC[C@H](C)Oc2ccc(NC(=O)Nc3cccc4ccccc34)cc2C1=O`, for which the cytotoxicity call was “inactive”.

`C[C@H](CO)N1C[C@H](C)[C@@H](CN(C)Cc2ccc(C(F)(F)F)cc2)OCCCC[C@H](C)Oc2ccc(NC(=O)Nc3ccccc3)cc2C1=O`: the cytotoxicity call was “inactive”.

Consider `C[C@@H]1CCCCO[C@H](CN(C)Cc2ccc(C(F)(F)F)cc2)[C@@H](C)CN([C@H](C)CO)C(=O)c2cc(NC(=O)Nc3ccccc3)ccc2O1`, for which the cytotoxicity call is “inactive”.

`C[C@@H]1CN([C@@H](C)CO)C(=O)c2cc(NC(=O)Nc3ccc(C(F)(F)F)cc3)ccc2O[C@@H](C)CCCCO[C@H]1CN(C)Cc1ccc(C(F)(F)F)cc1`: the cytotoxicity call was “inactive”.

As to `C[C@H]1CCCCO[C@H](CN(C)C(=O)Cc2ccccc2)[C@@H](C)CN([C@@H](C)CO)C(=O)c2cc(NC(=O)Nc3ccccc3)ccc2O1`, the cytotoxicity call was “inactive”.

Regarding `COCC(=O)Nc1ccc2c(c1)C(=O)N(C)C[C@@H](OC)[C@@H](C)CN(Cc1cccc(F)c1)[C@@H](C)CO2`, the cytotoxicity call is “inactive”.

Take `C[C@H](CO)N1C[C@H](C)[C@@H](CN(C)Cc2ccc(Oc3ccccc3)cc2)Oc2c(NC(=O)Cc3ccccc3)cccc2C1=O`: the cytotoxicity call was “inactive”.

For `C[C@@H]1CN([C@H](C)CO)C(=O)c2cc(NC(=O)Nc3ccc(F)cc3)ccc2O[C@@H](C)CCCCO[C@@H]1CN(C)CC1CCCCC1`, the cytotoxicity call was “active”.

These data come from the antibiotic and cytotoxicity screens of Wong et al. (2023).
